Shown are actives, neighbours in structure and some others; about 10% of the full set was active somewhere.
PLK1 PBD inh – qHTS for Inhibitors of PLK1-PDB (polo-like kinase 1 - polo-box domain): Primary Screen; Serine/threonine-protein kinase PLK1 (Homo sapiens), P53350; Plk1 PBD binding of FITC phosphopeptide, fluorescence polarization; Potency, µM, without a hit: max response, negative = inhibition, actives largely listed as inhibitors; hit rate 2.8% among 360,000; AID 720504, 2013; note: potency is the fitted concentration of half-maximal effect; series mostly up to about 57 µM; nearly all actives have a fitted effect of over 65% in size
CCT chaperon mod – High-Throughput Screening for Modulators of Cytosolic Chaperonin Activity; activity change, % (test concentration not listed), hits read low; hit rate 0.3% among 360,000; purified chaperonin ATPase assay, HTRF ADP detection, 30 min; in the data active = activity change below about -30%
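First, chaperonin was dispensed at 40 nM or 20 nM final depending on batch activity. Next, compounds were pinned at 76 uM and ATP added at 10 uM. After 30 min at 37 °C, ADP detection reagents ran 30 min at ambient temperature.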
MmCpn inh – Inhibitors of TCP-1 ring complex (TRiC) of Methanococcus maripaludis (MmCpn): qHTS. Potency, µM (doses to about 76.9 µM), for the others: top-dose activity, negative = inhibition, most hits filed as inhibitors. AID 504842, 2011. purified Mm-Cpn ATPase, ADP Transcreener TR-FRET. hit rate 0.031% among 330,000. Chaperonin Mm-Cpn (Methanococcus maripaludis); note: potency is the fitted concentration of half-maximal effect; nearly all actives have a fitted effect of over 80% in size
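ATPase turnover read by TR-FRET ADP competition (Eu cryptate antibody/ADP-d2, 665/590 nm): 10uM ATP final, 25nM Mm-CPN final, 30 min 37degC after 10-min compound preincubation, pH 7.4 Tris/KCl/MgCl2/DTT buffer.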
G9a block – qHTS Assay for Inhibitors of Histone Lysine Methyltransferase G9a | G9a H3K9 monomethylation, AlphaScreen, 2 h | hit rate 8.8% among 350,000 | Potency, µM (top dose mostly 102 µM), without a hit: top-dose activity, negative = inhibition, hits mostly inhibitors | AID 504332, 2011; note: potency is the fitted concentration of half-maximal effect; nearly all actives have a fitted effect of over 75% in size
Target sequence (Q96KQ7 913-1193 limits assumed): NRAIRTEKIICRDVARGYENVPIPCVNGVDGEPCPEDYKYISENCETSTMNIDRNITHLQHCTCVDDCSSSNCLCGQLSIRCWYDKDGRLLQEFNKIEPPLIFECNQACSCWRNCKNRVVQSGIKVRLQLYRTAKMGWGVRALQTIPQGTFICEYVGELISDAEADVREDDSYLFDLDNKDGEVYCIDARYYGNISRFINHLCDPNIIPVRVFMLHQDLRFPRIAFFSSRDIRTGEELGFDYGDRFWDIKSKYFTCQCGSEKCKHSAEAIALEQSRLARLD
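AlphaScreen detection with an anti-monomethyl H3K9 antibody quantified product after a 2 h room-temperature reaction containing 500 nM biotinylated H3K9 peptide, 20 µM SAM and 20 nM enzyme, which had been preincubated 15 min with compound.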
VDR inhibitor – Inhibitors of the vitamin D receptor (VDR): qHTS | VDR-SRC2-3 peptide fluorescence polarization, 2 h | Potency, µM, for the others: max response, negative = inhibition, hits mostly inhibitors | hit rate 0.93% among 400,000 | Vitamin D3 receptor (Homo sapiens), P11473; note: potency is the fitted concentration of half-maximal effect
Target sequence (P11473 whole entry, looked up): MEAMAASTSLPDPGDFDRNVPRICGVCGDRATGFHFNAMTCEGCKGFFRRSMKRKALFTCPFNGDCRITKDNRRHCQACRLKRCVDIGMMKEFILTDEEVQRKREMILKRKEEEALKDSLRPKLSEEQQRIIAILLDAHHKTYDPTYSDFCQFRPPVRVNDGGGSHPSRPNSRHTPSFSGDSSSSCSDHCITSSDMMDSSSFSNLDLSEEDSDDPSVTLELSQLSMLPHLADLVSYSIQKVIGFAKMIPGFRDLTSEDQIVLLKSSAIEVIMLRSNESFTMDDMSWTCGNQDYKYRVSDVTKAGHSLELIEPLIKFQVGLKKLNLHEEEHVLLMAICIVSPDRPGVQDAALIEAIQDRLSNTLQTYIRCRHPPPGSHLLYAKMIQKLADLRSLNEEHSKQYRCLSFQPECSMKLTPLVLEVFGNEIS
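VDR–SRC2-3 interaction, FP format. Cmpds 23 nl via pintool, brief spin, 2 h ambient incubation.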
Sfp PPTase inh – qHTS Assay for Inhibitors of Bacillus subtilis Sfp phosphopantetheinyl transferase (PPTase). Biochemical Sfp PPTase activity, qHTS. hit rate 3.5% among 310,000. AID 1490, 2009. Potency, µM, for the others: largest response in the series, negative = inhibition, most hits filed as inhibitors. 4'-phosphopantetheinyl transferase ffp (Bacillus subtilis), Q9F4F7;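 note: the enzyme is Sfp with the accession as filed and its product quenches rhodamine fluorescence; potency is the fitted concentration of half-maximal effect; 0% = enzyme reaction without inhibitor and -100% = no enzyme wells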
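Sfp 15 nM + cpd, 15 min RT; start w/ rhodamine-CoA 5 uM, BHQ-2-YbbR 12.5 uM (final); 50 mM Hepes pH 7.6, 10 mM MgCl2, 0.01% NP-40, 0.01% BSA; read 525/598 nm at 0 and 30 min.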
Starred values were filed as active, the others as inactive; ? = inconclusive; / = no result given; ! = not confirmed by another sample; [ ] = another dose, or the depositor's remark. Unless noted, calls come from the whole dose curve; as a rule, active = well fitted curve in the direction sought with a large enough effect; inconclusive = small, poorly fitted or top-dose-only effect, or another doubt; inactive = no such curve, though single readings can be large; an effect the other way counts as inactive or inconclusive. Unless noted, % is set by controls: 0 for no effect and ±100 for the full control effect.

SMILES	PLK1 PBD inh	CCT chaperon mod	MmCpn inh	G9a block	VDR inhibitor	Sfp PPTase inh
Cc1cccc(-c2nsc(SCC(=O)Nc3ccc4c(c3)OCO4)n2)c1	-24.3%	1.7	-2.2%	-77.1%	-11.3%	-24.1%
COc1ccccc1CNC(=O)CNC(=O)N1CC(=O)Nc2ccccc21	-5.0%	-0.1	0.3%	21.2%	8.7%	15.6%
Cc1oc(-c2cccc(Cl)c2)nc1Cn1c(SCc2ccccc2F)nc2ccncc21	/	/	/	-39.9%[59 µM]	7.3%	/
COc1ccc(/C=C2\SC(=S)N(Cc3cccnc3)C2=O)cc1C	-7.9%	-1.2	-1.6%	11.2µM*	-6.5%	-1.5%
O=C(NCC(c1cccnc1)N1CCOCC1)c1cccs1 (stereo unspecified)	-4.0%	-14.5	-1.2%	44.7µM*	-6.5%	3.4%
N#CC1=C(N)C(C#N)(C#N)C(c2ccc[nH]2)C2CCCC=C12 (stereo unspecified)	-12.7%	-3.8	-1.9%	35.5µM*	-32.2%	56.2µM*
CN(C)c1ncnc2ccc(-c3ccccc3C(F)(F)F)cc12	/	/	/	6.7%[0.501 µM]	?	-8.7%
CC(=O)C(C(C)=O)C(NC(=O)c1cccnc1)(C(F)(F)F)C(F)(F)F	2.67µM*	-3.9	1.8%	-15.6%[59 µM]	?	8.0%
Cc1ccc(CCNC(=O)c2ccc(CSCc3ccc(C)cc3)o2)cc1	/	/	/	20.3%[59 µM]	-5.8%	/
Nc1[nH]c(=O)nc2c1ncn2C1OC(CO)C(O)C1O (stereo unspecified)	/	/	/	/	-4.1%	/
Cc1cccc(N2C(=O)C(O)=C(C(=O)c3cccs3)C2c2cccc(Oc3ccccc3)c2)n1 (stereo unspecified)	?	1.3	-0.4%	50.1µM*	?	-2.9%
OC(c1ccc(Cl)cc1)c1nccc2ccccc12 (stereo unspecified)	-8.1%	-5.3	-2.2%	39.8µM*	-24.6%	1.4%
Cc1cc(C)cc(NC(=O)Cn2c(=O)n(Cc3ccc4c(c3)OCO4)c(=O)c3oc4ccccc4c32)c1	/	/	/	-7.4%[59 µM]	3.6%	/
COc1ccccc1OCCn1c(=S)[nH]c2ccccc21	?	0.6	-8.4%	8.91µM*	-16.5%	-13.1%
Oc1ccc(O)c2c1C1c3ccccc3C2c2ccccc21	/	/	2.0%	3.55µM*	/	50.1µM*
COc1ccc(-c2noc(Cn3c(=O)c4ccccc4n(CC(=O)Nc4cccc(OC)c4)c3=O)n2)cc1	/	/	/	-0.7%[59 µM]	4.7%	/
CC(C)Oc1ccc(OCCn2c(S(=O)(=O)O)nc3c(N)ncnc32)cc1	-8.3%	4.6	-1.5%	?	-13.9%	9.7%
CSc1n[nH]c(=O)n1-c1cccc(Cl)c1	-6.2%	1.3	-1.1%	11.1%	2.7%	7.7%
COc1cc(Cl)c(C)cc1NC(=O)c1cc2c(Cl)nc3ccc(C)cc3c2s1	/	/	/	3.7%[59 µM]	-28.5%	/
Cc1ccc(-c2csc3nc4cc(C(=O)NC5CCC(O)CC5)ccc4c(=O)n23)cc1 (stereo unspecified)	-22.2%	-0.6	-4.7%	0.631µM*	-7.7%	56.2µM*
CC(C)[C@H]1COCCS(=O)(=O)N1Cc1ccccc1-c1ccccc1	23.8µM*	-0.8	2.2%	/	?	/
CCc1ccc(CNC(=O)c2cccc(-n3cnc4cccnc43)c2C)cc1	/	/	/	-1.5%[59 µM]	5.4%	/
Cc1cc(C)c2c(n1)sc1c(-c3ccccc3)c(C#N)c(N)nc12	?	-1.8	0.1%	7.94µM*	-19.4%	-8.3%
CCc1ccccc1NC(=O)CN(c1cc(C(F)(F)F)ccc1Cl)S(=O)(=O)c1ccccc1	/	/	/	-38.9%[59 µM]	-9.8%	/
COc1ccc(C2Nc3ccccc3C(=O)N2Cc2ccco2)cc1CN1C(=O)c2ccccc2C1=O (stereo unspecified)	-0.4%	0.1	-0.8%	-10.4%[59 µM]	12.7%	?
SMILES	PLK1 PBD inh	CCT chaperon mod	MmCpn inh	G9a block	VDR inhibitor	Sfp PPTase inh
Cc1ccc2c(c1)c(C)c(C)n2CC(O)CN1CCCCC1C (stereo unspecified)	-1.4%	1.7	2.1%	?	9.2%	3.0%
CCOc1ccccc1-n1c(COc2ccccc2)nnc1SCC(N)=O	-5.7%	-0.2	0.1%	?	20.5%	0.7%
Cn1c(=O)c(-c2ccc(F)cc2)nc2cnc(OCc3ccccc3)nc21	/	/	/	4.7%[0.501 µM]	-0.4%	-0.5%
O=C(CCCOc1ccc(Cl)cc1Cl)N1CCc2ccccc2C1	-5.5%	0.5	-0.3%	30.5%[59 µM]	2.9%	17.8µM*
Cc1ccc(CN2CCN(C3CCN(C(=O)c4ccc(C)cc4)CC3)C(=O)C2=O)cc1	/	/	/	-0.1%[59 µM]	0.7%	/
COc1ccc(CCNC(=O)CN(C2CCCCC2)S(C)(=O)=O)cc1OC	-4.9%	-2.3	-1.3%	31.6µM*	5.9%	-6.9%
Cc1ccc(C(=O)N2CCC(c3c[nH]c4ccccc34)(c3c[nH]c4ccccc34)CC2)cc1	/	/	/	-5.4%[59 µM]	7.8%	/
COCC(=O)Nc1ccc(C(C)C)cc1	-11.1%	-0.9	0.8%	30.7%[12.7 µM]	10.6%	18.0%
CCOc1ccc(CCNC(=O)Cn2nnc(-c3ccc(OC)c(OC)c3)n2)cc1OCC	/	/	/	-29.6%[59 µM]	6.9%	/
CC(C)Oc1ccc(OCCn2c(=S)[nH]c3c(N)ncnc32)cc1	10.6µM*	-3.6	0.8%	2.51µM*	-1.0%	50.1µM*
O=C1c2ccc([N+](=O)[O-])cc2NC(c2ccco2)N1/N=C/c1ccco1 (stereo unspecified)	-6.3%	0.6	-1.5%	?	-16.6%	?
COc1ccc(Cn2c(=S)[nH]c3cc(OC)c(OC)cc3c2=O)cc1	-9.7%	-1.1	-4.6%	-16.5%	-4.8%	5.9%
COc1ccc(Oc2ncc3nc(-c4ccc(F)cc4)c(=O)n(C[C@H]4CCCO4)c3n2)cc1	/	/	/	0.0%[0.501 µM]	1.0%	0.5%
COc1ccc(NC(=O)c2ccc(Cn3cc(Cl)cn3)cc2)cc1	-17.4%	-1.2	-1.7%	/	-1.5%	-15.7%
CCOc1ccc(N2C(=O)CC(N3CCc4ccccc43)C2=O)cc1 (stereo unspecified)	-3.1%	-0.8	-1.6%	-5.3%	13.3%	21.9%
Cc1ccc(-c2csc(=S)[nH]2)cc1	?	2.5	-0.4%	12.6µM*	?	35.5µM*
CCOC(=O)C(=NC(C)CC)NNc1ccc(Br)cc1 (stereo unspecified)	-10.6%	-2.7	-14.5%	12.6µM*	4.2%	-2.8%
COc1ccc(-c2c(C3C4C=CCCC4(C)C(=O)N3Cc3ccccc3)ccc3ccccc23)cc1OC (stereo unspecified)	/	/	/	/	-25.3%	-3.2%
CCCCC/C=C\C/C=C\C/C=C\C/C=C\CCCCCC(N)=O	/	/	/	/	0.0%	-12.5%
